Where “and” joins values, the source holds several entries; their conditions need not be identical. Identical values can stand only once. Inconclusive results are not listed. Calls of active or inactive are those of the source. Calls follow the shape of the full dose curve.

Chain of Neuropeptide S receptor (Homo sapiens) (Q6W5P4 whole entry, looked up): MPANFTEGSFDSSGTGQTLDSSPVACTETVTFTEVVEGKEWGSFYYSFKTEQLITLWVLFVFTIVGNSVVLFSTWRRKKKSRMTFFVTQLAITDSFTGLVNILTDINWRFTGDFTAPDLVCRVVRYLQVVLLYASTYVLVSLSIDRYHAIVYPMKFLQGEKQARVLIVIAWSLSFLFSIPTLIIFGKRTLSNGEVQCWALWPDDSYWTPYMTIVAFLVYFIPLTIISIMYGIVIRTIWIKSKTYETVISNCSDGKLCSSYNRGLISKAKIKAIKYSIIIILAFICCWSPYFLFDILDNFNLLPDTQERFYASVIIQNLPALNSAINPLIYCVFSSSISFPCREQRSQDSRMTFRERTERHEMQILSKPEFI

The target of the assay is Neuropeptide S receptor (Homo sapiens) (UniProt Q6W5P4). Kind of assay: Confirmation Concentration-Response Assay for Antagonists of the Neuropeptide S Receptor: cAMP Signal Transduction, SAR for Probe. Conditions: CHO-NPSR cells, cAMP TR-FRET, antagonist mode; series mostly up to 47.8 µM. An excerpt:
NIH Chemical Genomics Center [NCGC] NIH Molecular Libraries Probe Production centers Network [MLPCN] MLPCN Grant: X01-DA026210-01 Assay Submitter (PI): Heilig, Markus Alexander NCGC Assay Overview: Neuropeptide S receptor (NPSR), previously known as GPR154, is a recently de-orphanized G protein coupled receptor. Its endogenous ligand is the 20 amino acids peptide Neuropeptide S (NPS). […] NPS and its receptor are found in various tissues. Specifically they are highly expressed in brain areas that have been implicated in modulation of arousal, stress and anxiety. Central administration of NPS in mice produces an unusual profile of activity by inducing wakefulness and arousal, while at the same time suppressing anxiety. Therefore, NPSR may represent a novel drug target for the treatment of sleep and anxiety disorders. To identify NPSR antagonists, we developed a cell-based cAMP assay. NPS can stimulate the production of cAMP in Chinese hamster ovary cells stably expressing NPS receptor. This change in intracellular cAMP level can be detected by a homogeneous LANCE cAMP assay based on the TR-FRET (time resolved fluorescence resonance energy transfer) between a europium-labeled cAMP tracer complex and a cAMP-specific antibody labeled with Alexa Fluor 647. The europium-labeled cAMP tracer complex is formed by the tight interaction between Biotin-cAMP (b-cAMP) and streptavidin labeled with Europium-W8044 chelate (Eu-SA). Light pulse at 320 nm excites the europium of the cAMP tracer and the energy emitted is transferred to the Alexa molecule bound to the cAMP antibody, generating a TR-FRET signal at 665 nm. Residual energy from the europium will produce a light at 620 nm. The native unlabeled cAMP from cell lysates competes with the europium-cAMP tracer for antibody binding and reversely reduces the emission signal of Alexa by interrupting FRET between the two labeled molecules. Both emission signals from the FRET donor (620 nm) and the acceptor (665 nm) can be detected by a plate reader in the TRF mode. Expression of result in fluorescence ratio (665 nm/620 nm) helps to normalize differences due to cell density and reagent dispensing. This assay was successfully optimized to a 1536-well plate format. Select compounds from the primary screen (AID 1461) were chosen for confirmation based on potency, efficacy, SAR, and activity across other assays in PubChem and at NCGC. Other compounds are analogs of active compounds from the primary screen.
NCGC Assay Protocol Summary: A Chinese hamster ovary (CHO) cell line stably expressing the NPS receptor (CHO-NPSR) was obtained from Dr. Heilig lab at NIAAA and maintained in F-12 Kaighn's media (Invitrogen, Carlsbad, CA, 21127) supplemented with 10 % FBS, 100 units/ml penicillin, 100 ug/ml streptomycin and 250 ug/ml geneticin at 37C, 5% CO2 in a humidified atmosphere. Before the assay, aliquots of cells were frozen and stored at -135C. The assay was performed in 1536-well format. Data are reported for both the ratio of the two emission wavelengths, and also for the component 'donor' channel, Em2=620. […] IC50 values were determined from concentration-response data modeled with the standard Hill equation. NPS 1536-well assay protocol: (1) Fresh or frozen CHO-NPSR cells were suspended in F-12 Kaighn's media supplemented with 10 % FBS, 100 units/ml penicillin and 100 ug/ml streptomycin. Cells were plated at 4 ul/well (1200 cells) to white, tissue culture treated 1536-well plates, and then cultured at 37C, 5 % CO2 for 16 to 30 hours. (2) Add 23 nl/well of compound in DMSO solution. The final titration for each compound was between 0.6 nM and 46 uM. (3) Add 1 ul of stimulation reagent (1X HBSS buffer, 5 mM HEPES, 0.1% BSA, 500 uM RO-201724 (Sigma-Aldrich, B8279), 1.5% Alexa 647-labeled anti-cAMP antibody (from Perkin Elmer), 100 nM NPS) (4) Incubation at 37C, 5 % CO2 for 60 min. (5) Add 1 ul/well detection reagent. […]
(In TR-FRET formats the signal depends on donor and acceptor labels being close together.)
For `Cc1c(P(=S)(c2ccccc2)c2ccccc2)[n+]2ccccc2n1CCCc1ccccc1`, the Potency is 0.772 µM (active).

As for `Cn1c(-c2ccccc2)c(P(=S)(c2ccccc2)c2ccccc2)c2ccccc21`, the Potency result is “inactive”.

As to `Cc1c(P(=S)(c2ccccc2)c2ccccc2)c2ccccc2n1C`, the Potency was 31.5 µM (active).

In the case of `Cc1[nH]c2ccccc2c1P(=S)(c1ccccc1)c1ccccc1`, the Potency is 39.7 µM (active).

As to `Cc1nc2ccccn2c1P(=S)(c1ccccc1)c1ccccc1`, the Potency was 25 µM (active).

As for `Cc1c(P(=S)(c2ccccc2)c2ccccc2)[n+]2ccccc2n1C/C=C/c1ccccc1`, the Potency is 0.387 µM (active).

`Cc1c(P(=S)(c2ccccc2)c2ccccc2)[n+]2ccccc2n1C`: the Potency is 2.23 µM (active) and 4.87 µM (active).

As for `Cc1c(P(=S)(c2ccccc2)c2ccccc2)[n+]2ccccc2n1CCc1ccccc1`, the Potency was 2.5 µM (active).

With `S=P(c1ccccc1)(c1ccccc1)c1c[n+](Cc2ccccc2)c2ccccn12`, the Potency is 9.96 µM (active).

On to `S=P(c1ccccc1)(c1ccccc1)c1c(-c2ccccc2)[nH]c2ccccc12`, for which the Potency was 31.5 µM (active).

Turning to `Cc1c(P(=S)(c2ccccc2)c2ccccc2)[n+]2ccccc2n1Cc1ccccc1`, the Potency is 1.99 µM (active).

The values above are taken from PubChem BioAssay AID2568 (National Center for Advancing Translational Sciences (NCATS), 2010).
